From PubChem BioAssay AID588436 (Broad Institute, 2011)
Hit rate of the full screen: of about 350,000 compounds, about 550 (0.16%) were called active. Rule as the data show it: active = activation mostly above about 9.7% (no sharp cut-off); inconclusive = no clear call, values can overlap the other calls; inactive = mostly below about 3.7%. What follows is part of a selection rich in actives, with near analogues and random picks from the rest.

assay: inducers of Vibrio cholerae quorum light production without autoinducers, primary screen, BH1578 luxS cqsA deficient, single point (AID 588436); details: V. cholerae BH1578 lux reporter, luminescence, 6 h, at 18.7 µM; stronger effect = higher value

SMILES | activation
Cc1ccc(C(=O)Cc2nnc(C)s2)cc1 | -0.621% (inactive)
Cc1ccc(C(=O)N/N=C/c2sc(=O)n(Cc3cccc(C(=O)O)c3)c2Cl)cc1 | 0.645% (inactive)
Cc1cccc(-n2c(SCC(=O)Nc3cccc(S(=O)(=O)NC4=NCCCCC4)c3)nc3ccccc3c2=O)c1C | -0.796% (inactive)
COc1ccc(S(=O)(=O)N2CCSCC2)cc1 | inactive
CCCC(=O)Nc1ccc2c(c1)nc1n2CCSC1 | -5% (inactive)
Cc1cc(C)c(S(=O)(=O)N(C)CC(=O)NCC2CCCO2)c(C)c1 (centres undefined) | -0.212% (inactive)
O=c1cc(CO)oc(C(Nc2cccc([N+](=O)[O-])c2)c2ccccn2)c1O (centres undefined) | -0.237% (inactive)
COc1ccc2[nH]c(=O)c(CN(CC3CCCO3)C(=O)Nc3ccccc3)cc2c1 (centres undefined) | -0.239% (inactive)
CN(CCc1ccccc1)c1ccc([N+](=O)[O-])cn1 | inactive
O=C(Nc1ccc2ccccc2c1)Nc1ccc2snnc2c1 | inactive
COc1ccc(CC(=O)c2ccc(O)cc2O)cc1OC | 1.54% (inactive)
CCOC(=O)C1(CCOc2ccccc2)CCN(Cc2cc(OC)cc(OC)c2)CC1 | 21.2% (active)
CC(C)CNC(=O)COC(=O)/C=C/c1ccccc1[N+](=O)[O-] | 13.6% (inactive)
CCNC(=O)CCc1nc(-c2ccc(C(C)(C)C)cc2)no1 | inactive
COc1ccc(-c2coc3c(C(=O)NC(C)C)cccc23)c(C)c1 | -0.54% (inactive)
Cc1onc(-c2ccccc2)c1C(=O)N1CCOCC1 | 16.7% (active)
COC(=O)C1=C(C)NC(=O)NC1/C=C/c1ccccc1 (centres undefined) | 33.3% (active)
Cc1noc(C)c1S(=O)(=O)N(C)Cc1ccccc1 | inactive
COCC1CCCCN1C(=O)c1cc(COc2ccc(C)c(C)c2)on1 (centres undefined) | inactive
COP1(=O)C[C@@H](O)[C@@H](O)[C@@H](COCc2ccccc2)O1 (some centres undefined) | inactive
CNC(=O)N1c2ccccc2C=Cc2ccccc21 | -0.261% (inactive)
Cc1cccc(-c2oc3ccc(-c4ccc5c(c4)OCO5)cc3c2C#Cc2cncn2C)c1 | -1.22% (inactive)
COCCNc1ncnc2c1ncn2[C@H]1CN(CCN2CCOCC2)C[C@@H](CO)O1 | -0.715% (inactive)
CN(C)c1ccc(CNC23CN4CN(CN(C4)C2)C3)cc1 | 54% (active)

SMILES | activation
CN(CC1CCCO1)S(=O)(=O)c1ccc(C(=O)Nc2ccc([N+](=O)[O-])cc2)cc1 (centres undefined) | inactive
COc1ccc(Cl)cc1NC(=O)CN(C)Cc1ccc(OC)c(OC)c1 | -0.294% (inactive)
COC(=O)c1c(C(=O)OC)c2n(c1C)CCS2 | -0.577% (inactive)
NC(c1csc(NC(=O)Nc2cccc(C(F)(F)F)c2)n1)C1CCCCC1 (centres undefined) | inactive
Cc1oc2cc3oc(=O)ccc3cc2c1C | -0.488% (inactive)
CC(NC(=O)COC(=O)C1CCN(S(=O)(=O)c2ccccc2C(F)(F)F)CC1)c1ccccc1 (centres undefined) | -0.574% (inactive)
COc1cc(N/C=C2\CC(=O)NC(C)=C2C#N)cc(OC)c1OC | -0.38% (inactive)
COc1ccc(NC(=O)CN(C)C(=O)CC2CCCCC2)cc1 | -0.68% (inactive)
c1ccc(Cc2cc[n+](Cc3ccccc3)cc2)cc1 | -0.465% (inactive)
Cc1ccc(C)c(NC(=O)c2cc(-c3cc(C)cc(C)c3O)n[nH]2)c1 | 1.16% (inactive)
CCN(C[C@H]1N[C@@](CC)(C(=O)OC)[C@H]2C(=O)N(Cc3ccccc3)C(=O)[C@@H]12)S(=O)(=O)c1ccc(C(F)(F)F)cc1 | inactive
CCC1CCCCN1C(=O)Nc1cccc(NC(=O)N2CCCCC2CC)c1 (centres undefined) | inactive
COC(=O)C1=C(C)N=C2SC(C)C(=O)N2C1/C=C/c1ccccc1 (centres undefined) | inactive
COc1ccc(CNS(=O)(=O)c2ccc(NC(=O)N3CCCCC3)cc2)cc1 | inactive
Cc1cccc(C(=O)OCC(=O)NC(C)C2CC3CCC2C3)c1O (centres undefined) | inactive
NC(=O)C1CC=CCC1C(=O)OCC(Cl)=C(Cl)Cl (centres undefined) | -0.395% (inactive)
Cc1cc(C)c(C#N)c(SCC(=O)NN2CC(=O)N(c3ccccc3F)CC2=O)n1 | 2.85% (inactive)
COc1cc(OC)cc(C(=O)Nc2ccc(-c3nc4ccccc4o3)c(O)c2)c1 | -1.79% (inactive)
CCOc1ccc(Oc2nc(C)cc(OC)n2)nn1 | -0.469% (inactive)
CCC(=O)c1c[nH]c(C(=O)NCC2CCCO2)c1 (centres undefined) | -0.144% (inactive)
COc1ccc(S(=O)(=O)N(C)C[C@H]2Oc3c(NC(=O)Nc4ccc5c(c4)OCO5)cccc3C(=O)N([C@H](C)CO)C[C@@H]2C)cc1 | 1.22% (inactive)
Cc1cc(C)c(S(=O)(=O)n2cc(C(C)C(N)C(=O)O)c3ccccc32)c(C)c1 (centres undefined) | inactive
CCc1nc2c(OCCOc3ccccc3)cccn2c1N(C=O)Cc1ccc(OC)cc1 | 4.55% (inactive)
CC(=O)N1CCN(C(=O)C2(NC(=O)Nc3ccc(C)cc3)CCCCC2)CC1 | -0.583% (inactive)

SMILES | activation
COc1ccc(Cl)cc1NC(=O)C1CC(=O)N(c2ccc(F)cc2)C1 (centres undefined) | -0.72% (inactive)
CC(CCc1ccccc1)NCC(O)c1cccc([N+](=O)[O-])c1 (centres undefined) | -0.322% (inactive)
COc1ccc(NC(=O)CN2C(=O)C(c3ccccc3)=NC23CCCCCC3)cc1OC | -0.396% (inactive)
CCN(CC(=O)Nc1cc(Cl)ccc1C)C(=O)CSCc1ccccc1 | 1.13% (inactive)
Cc1ccc(SCC(=O)c2sc(-c3ccccc3)nc2C)cc1 | 25% (active)
CC(C)n1ncc2c(C(=O)N3CCN(Cc4cccs4)CC3)cc(C3CC3)nc21 | -0.459% (inactive)
CC(C)CNC(=O)COC(=O)/C=C/c1ccco1 | 180% (active)
COc1ccc(-n2ncc3c2CC(C)(C)CC3NC(=O)CCc2c(C)noc2C)cc1 (centres undefined) | -0.606% (inactive)
Oc1ccc(CNc2ccccc2O)cc1 | -0.266% (inactive)
COc1cc(C(=O)NCC(=O)NCCSc2ccc(Br)cc2)cc(OC)c1OC | inactive
Cc1ccc(CNC(=O)C2CCCN2S(=O)(=O)c2ccc3c(c2)C(C)(C)C(=O)N3C)cc1 (centres undefined) | -0.135% (inactive)
CC1CN(C(=O)CN2C(=O)NC(C)(c3ccccc3)C2=O)CC(C)O1 (centres undefined) | inactive
COc1cccc(-n2c(N)cc(=O)nc2SCC(=O)Nc2cc(C)on2)c1 | 0.462% (inactive)
CCOC(=O)c1c(-c2cccc(N)c2)cn2ccccc12 | -1.18% (inactive)
Cc1nonc1C1CCCN1Cc1nc(-c2ccc(F)cc2F)oc1C (centres undefined) | 2.27% (inactive)
COC(=O)Cc1ccc(OCC(=O)Nc2ccc(OC(F)(F)F)cc2)cc1 | -0.392% (inactive)
Cc1sc2nc(COC(=O)C(NC(=O)c3ccc(Cl)cc3Cl)C(C)C)[nH]c(=O)c2c1C (centres undefined) | -0.176% (inactive)
O=C(O)c1cc(S(=O)(=O)Nc2ccc3cn[nH]c3c2)ccc1Br | -0.342% (inactive)
CCCn1nnnc1NCc1ccc(OC)cc1 | 495% (active)
CN(C)c1ccc(CNC2C3CC4CC(C3)CC2C4)cc1 (centres undefined) | -0.358% (inactive)
CCN(CC(=O)NCC(=O)Nc1cccc(C)c1C)Cc1ccccc1 | inactive
CCCS(=O)(=O)N1CCCC(C(=O)N2CCN(c3ccccc3)CC2)C1 (centres undefined) | 33.3% (active)
O=C(NCc1cccs1)c1ccc(CS(=O)Cc2ccccc2Cl)o1 (centres undefined) | -3.95% (inactive)
CCN(CC(=O)NCc1ccc(Cl)cc1)C(=O)c1c(C)noc1C | inactive

SMILES | activation
O=C(CCN1C(=O)c2ccccc2C1=O)C1=NN[C@@H]2C(=O)N(c3ccc(F)cc3)C(=O)[C@H]12 | 1.21% (inactive)
C=CCC(C(=O)c1ccccc1)[N+](C)(C)CC=C (centres undefined) | inactive
Cn1nnnc1NCc1ccc(Cl)c(Cl)c1 | inactive
O=C(O)CCCCCCCCc1cn(CN2C(=O)c3ccccc3C2=O)nn1 | -0.601% (inactive)
Cc1ccsc1C(=O)N[C@@H](C)c1nnc2ccccn12 | -5.76% (inactive)
COc1ccccc1-c1cnn2c(N3CCOCC3)cc(C)nc12 | -0.198% (inactive)
CCCc1nc2ccccc2c(C(=O)OCc2nnc(-c3cc(OC)c(OC)c(OC)c3)o2)c1CC | -0.28% (inactive)
COc1ccc2[nH]c(=O)c(CN(Cc3cccnc3)S(=O)(=O)c3ccccc3F)cc2c1 | 0.282% (inactive)
CC(=O)Cn1cnc2c(cnn2-c2ccccc2)c1=O | inactive
CC(=O)Nc1cccc(-c2cc3nc(NCc4cccnc4)n(C)c(=O)c3s2)c1 | inactive
CCCCNC(=O)Cn1nc(C)c(S(=O)(=O)N2CCOCC2)c1C | inactive
Fc1c(F)c(C(F)(F)F)c(F)c(F)c1N1CCN(c2ccc3nnc(C(F)(F)F)n3n2)CC1 | 0.463% (inactive)
CCCCCCn1c(=O)n2n(c1=O)C[C@]1(OC(=O)NCc3ccc(OC)c(OC)c3)CN(S(=O)(=O)c3ccc(C)cc3)C[C@]1(O)C2 | -2.08% (inactive)
CC(=O)c1ccc(Cc2ncc(C(F)(F)F)cc2Cl)s1 | inactive
O=C(Nc1ccc(F)cc1)c1cc2c(s1)CCCC2 | 0.953% (inactive)
Cc1cc(=O)oc2cc(OC(C)C(=O)Nc3ccc(N4CCOCC4)cc3)ccc12 (centres undefined) | inactive
CN(CC(=O)Nc1ccc(OC(F)(F)F)cc1)C(=O)C1CCC1 | 18.8% (active)
O=S(=O)(c1cccc(C(F)(F)F)c1)N1CCN(c2cnccn2)CC1 | inactive
O=C(c1ccc(F)cc1)N1CCC(C(=O)N2CCN(S(=O)(=O)c3ccccc3Br)CC2)CC1 | inactive
COc1ccc(CNC(=O)C(c2ccc(O)cc2)N(Cc2ccco2)C(=O)c2snc(C(N)=O)c2N)cc1 (centres undefined) | 0.29% (inactive)
Cc1ccc(Cl)cc1NC(=O)C1CCCN(c2cnccn2)C1 (centres undefined) | -2.5% (inactive)
CCc1cccc2c(=O)c(C(=O)NCCCOC)c[nH]c12 | inactive
